rCAG binder – binders of r(CAG) RNA repeats, primary screen, biochemical, fluorescence | r(CAG) RNA repeat, TO-PRO-1 dye displacement fluorescence | inhibition, % at 3 µM | actives 1.3% (n = 370,000);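 active = inhibition above the plate cutoff, the mean of all test compounds on that plate plus 3 SD, cut at about 35% in these data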;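 also: higher means more dye released from RNA so lower well fluorescence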
NadD inh – inhibitors of S. aureus NadD, primary screen, biochemical, colorimetric, uHTS; Nicotinate-nucleotide adenylyltransferase NadD (Staphylococcus aureus N315); purified NadD enzyme, colorimetric absorbance read-out; inhibition, % at 20 µM; actives 0.78% (n = 360,000); AID 602399, 2012; in the data active = inhibition above about 26%
FAS TE block – FAS thioesterase domain inhibitors, primary screen, biochemical, fluorescence intensity, uHTS. actives 0.67% (n = 360,000). inhibition, % at 15 µM. Fatty acid synthase (Homo sapiens), P49327. recombinant FAS-TE, OMFH fluorogenic substrate, fluorescence endpoint;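 active = compounds whose normalised, plate-corrected inhibition of enzyme fluorescence in the single-dose primary screen is 50% or more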
GRIN3A LBD mod – binders of NR3A ligand-binding domain, primary screen, biophysical, differential scanning fluorimetry, uHTS | actives 2.5% (n = 340,000) | AID 1259313, 2017 | NR3A LBD differential scanning fluorimetry, Tm shift; 0% = protein alone, 100% = glycine-bound protein | Tm shift relative to glycine control, % at 25 µM | Glutamate receptor ionotropic, NMDA 3A (GRIN3A) ligand-binding domain;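 active = melting temperature shift of at least 10% of the positive control shift, at one fixed dose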
Hits are given with their value. Rows were chosen to be rich in hits. Some 4.3% of all compounds tested hit in one or more screens of this group.

Screening O=c1[nH]c(/C(Cl)=C/c2cc(Cl)ccc2O)nc2cc(Cl)ccc12 returned rCAG binder inactive, NadD inh inactive, FAS TE block inactive and GRIN3A LBD mod 38.9.
CCOC(=O)c1ccc(NC(=S)NCC(O)c2ccccc2)cc1 (centres undefined) was read as rCAG binder inactive, NadD inh inactive, FAS TE block inactive and GRIN3A LBD mod 10.
Screening COc1cc(C(=O)N(Cc2ccccc2)c2cccc(C)c2)ccc1OC(F)F returned rCAG binder inactive, NadD inh inactive, FAS TE block inactive and GRIN3A LBD mod 14.1.
Screening Cc1ccc(N=Nc2ccc(O)cc2)c(Br)c1 returned rCAG binder inactive, NadD inh inactive, FAS TE block inactive and GRIN3A LBD mod 13.2.
Screening COc1ccc(CC(=O)N(Cc2ccccc2)c2cccc(C)c2)cc1OC returned rCAG binder inactive, NadD inh inactive, FAS TE block inactive and GRIN3A LBD mod inactive.
Screening Clc1cccc(Cl)c1C1Nc2cccc3cccc(c23)N1 returned rCAG binder inactive, NadD inh inactive, FAS TE block inactive and GRIN3A LBD mod inactive.
`O=C(Nc1ccc2c(c1)OCO2)c1ccc(Br)s1` gave rCAG binder inactive, NadD inh inactive, FAS TE block inactive and GRIN3A LBD mod 21.
For O=C(N/N=C/c1cccs1)c1cc(-c2cccc3ccccc23)n[nH]1 the results were rCAG binder inactive, NadD inh inactive, FAS TE block inactive and GRIN3A LBD mod inactive.
Screening CC(C)C[C@@H]1COc2cc(N3CCSCC3)ccc2S(=O)(=O)N1C returned rCAG binder inactive.
Screening COc1ccc(-c2cc(NC(=O)Cc3c(C)[nH]c4ccccc34)ccc2Nc2cccnc2)cc1F returned rCAG binder inactive.
COc1ccc(NC(=O)c2ccc(C(=O)Nc3ccc(OC)cc3OC)cc2)c(OC)c1 was read as rCAG binder inactive, NadD inh inactive, FAS TE block inactive and GRIN3A LBD mod inactive.
`O=C(NCCc1c[nH]c2ccccc12)OCc1cn(Cc2ccc(F)c(F)c2)nn1` gave rCAG binder inactive.
Screening NC(=S)N/N=C/c1ccc(-c2ccccc2)o1 returned rCAG binder inactive, NadD inh inactive, FAS TE block inactive and GRIN3A LBD mod inactive.
`COC(=O)c1cc(-c2cccc(OCc3ccccc3)c2)c(=O)n2c1CCC2` gave rCAG binder inactive.
`CCC(CC)NC(=O)c1ccc2nc[nH]c2c1` gave rCAG binder inactive, NadD inh inactive, FAS TE block inactive and GRIN3A LBD mod 18.
For CCC(C)n1c(SCc2ccccc2)nc2ccsc2c1=O (centres undefined) the results were rCAG binder inactive, NadD inh inactive, FAS TE block inactive and GRIN3A LBD mod 11.
`COc1ccc(NS(=O)(=O)c2ccc(N/N=C(\C)c3ccncc3)c([N+](=O)[O-])c2)cc1` gave rCAG binder inactive, NadD inh inactive, FAS TE block inactive and GRIN3A LBD mod 21.
CC(C)C(=O)Nc1ccc(C(=O)NN2C(=O)c3ccccc3C2=O)cc1 was read as rCAG binder inactive, NadD inh inactive, FAS TE block inactive and GRIN3A LBD mod 13.0.
Screening c1ccc(Cn2cc(CCOCc3ccccn3)c3ccccc32)cc1 returned rCAG binder inactive.
Cc1ccc2nc(NC(=O)c3ccc(Br)o3)sc2c1 was read as rCAG binder inactive, NadD inh inactive, FAS TE block inactive and GRIN3A LBD mod 18.
Screening Clc1ccc(CSc2nnc(-c3c[nH]c4ccccc34)o2)cc1 returned rCAG binder inactive, NadD inh inactive, FAS TE block inactive and GRIN3A LBD mod 26.5.
For CN(C)C(CNC(=O)c1cccc(S(=O)(=O)Nc2ccccc2Cl)c1)c1ccco1 (centres undefined) the results were rCAG binder inactive, NadD inh inactive, FAS TE block inactive and GRIN3A LBD mod inactive.
CCOc1ccc(Br)cc1S(=O)(=O)Nc1cccc(S(=O)(=O)N(C)c2ccccc2)c1 was read as rCAG binder inactive, NadD inh inactive, FAS TE block inactive and GRIN3A LBD mod 11.9.
COC(=O)[C@]12C[C@H](CC(=O)NCc3cccs3)C(=O)N(Cc3ccc(Cl)cc3Cl)C1=C[C@H](C1CCCC1)O[C@@H]2C was read as rCAG binder inactive.
Screening CCc1nnc(NC(=O)Nc2ccc(OC)cc2)s1 returned rCAG binder inactive, NadD inh inactive, FAS TE block inactive and GRIN3A LBD mod inactive.
`COc1ccc(/C(N)=N/OC(=O)c2ccc(Br)o2)cc1` gave rCAG binder inactive, NadD inh inactive, FAS TE block inactive and GRIN3A LBD mod 14.
`COc1ccc2nc(NC(=O)Nc3cccc4ccccc34)sc2c1` gave rCAG binder inactive, NadD inh inactive, FAS TE block inactive and GRIN3A LBD mod 23.2.
For C=CCN1[C@H](CC(C)C)COc2cccc(F)c2S1(=O)=O the results were rCAG binder inactive.
`Oc1c(Br)cc2oc3c(c2c1CNCc1ccccc1)CCCC3` gave rCAG binder inactive, NadD inh inactive, FAS TE block inactive and GRIN3A LBD mod inactive.
Screening COc1ccc(/C=C/c2nc(N)nc(-c3ccccc3O)n2)cc1OC returned rCAG binder inactive, NadD inh inactive, FAS TE block inactive and GRIN3A LBD mod 28.1.
Screening Cc1ccc(NC(=O)NNC(=O)c2cc3ccccc3cc2O)cc1C returned rCAG binder inactive, NadD inh inactive, FAS TE block inactive and GRIN3A LBD mod inactive.
`O=C1c2cc(Cl)ccc2-c2c(O)cc(Cl)cc21` gave rCAG binder inactive, NadD inh inactive, FAS TE block inactive and GRIN3A LBD mod 13.7.
Screening Cn1c(NCC(O)CO)nc2c1c(=O)n(Cc1ccc(Cl)c(Cl)c1)c(=O)n2C (centres undefined) returned rCAG binder inactive, NadD inh inactive, FAS TE block inactive and GRIN3A LBD mod 16.9.
For O=C(/C=C/c1cc([N+](=O)[O-])ccc1OC(F)F)Nc1cccc(OC(F)F)c1 the results were rCAG binder inactive, NadD inh inactive, FAS TE block inactive and GRIN3A LBD mod 13.
CCCCCCCCC[n+]1cccc2c3ccccc3ccc21 was read as NadD inh inactive, FAS TE block inactive and GRIN3A LBD mod inactive.
`Cc1cccc(NC(=O)c2nc[nH]c2C(=O)NCCCNC(=O)c2[nH]cnc2C(=O)Nc2cccc(C)c2)c1` gave rCAG binder inactive, NadD inh inactive, FAS TE block inactive and GRIN3A LBD mod 12.
For COc1cc2c(c3c1c(=O)c1cccc(F)c1n3C)C=CC(C)(C)O2 the results were rCAG binder inactive.
Screening O=C(NN=C1CCCC1)c1[nH]c2ccc(Br)cc2c1-c1ccccc1 returned rCAG binder inactive and GRIN3A LBD mod inactive.
`O=[N+]([O-])c1cc(C(F)(F)F)ccc1NCCc1c[nH]c2ccccc12` gave rCAG binder inactive, NadD inh inactive, FAS TE block inactive and GRIN3A LBD mod 29.
